This is a sample that favours compounds with a hit; in the whole collection about 5.9% have one here.
LANA-H2B inh: blocks KSHV LANA binding to histone H2A/H2B; Q9QR71; cell-free LANA-H2A/H2B peptide, fluorescence polarization; inhibition, % (test concentration not listed); 320,000 tested, 0.6% active; AID 2629; in the data active = inhibition mostly above about 10%, no sharp cut-off; inactive = mostly below about 6.7%
ALR inh: human ALR oxidase inhibition via reduced H2O2. purified ALR, DTT oxidation, H2O2 HRP-luminol luminescence. 290,000 tested, 3.8% active. AID 485317. inhibition, % (no concentration beside the values);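 active = mean replicate inhibition above about 79%, with every replicate also reaching it, limit read from the data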
Target sequence (P55789 whole entry, looked up): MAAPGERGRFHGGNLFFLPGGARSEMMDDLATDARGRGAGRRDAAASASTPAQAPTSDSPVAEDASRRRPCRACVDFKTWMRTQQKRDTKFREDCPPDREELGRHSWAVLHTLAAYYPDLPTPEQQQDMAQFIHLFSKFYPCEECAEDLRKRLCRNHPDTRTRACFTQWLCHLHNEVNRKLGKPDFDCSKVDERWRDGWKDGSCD
ABHD5-PLIN5 inh: inhibitors of human ABHD5-perilipin-5 interaction; inhibition, % at 4 µM; Split G. princeps luciferase complementation, luminescence, 4 h; 360,000 tested, 0.78% active;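 active = inhibition above the mean inhibition across every tested compound plus 3 SD, cut at about 22% in these data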;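 also: 0% = DMSO only wells and the 100% control is not disclosed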
Rtt109 Vps75: C. albicans Rtt109 histone acetyltransferase inhibition; purified Rtt109/Vps75, ThioGlo CoA-SH fluorescence, 4 h; 330,000 tested, 0.16% active; inhibition, % at 34.9 µM;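 active = inhibition of at least 50% in every replicate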
rCAG RNA binder: r(CAG) repeat RNA binding | 370,000 tested, 1.3% active | TO-PRO-1 dye displacement fluorescence | inhibition, % at 3 µM;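 active = inhibition above the plate cutoff, the mean of all test compounds on that plate plus 3 SD, cut at about 35% in these data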;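 also: 0% = DMSO alone and 100% = 100 µM mitoxantrone as full dye displacement; higher means more dye released from RNA so lower well fluorescence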
PRMT1 inh: blocks human protein arginine methyltransferase 1. Q99873. recombinant PRMT1, activity-based probe fluorescence polarization. inhibition, % at 2.79 µM. 370,000 tested, 1.3% active. AID 652257;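 active = inhibition above about 21% made by adding two undisclosed values, limit read from the data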
Target sequence (Q99873 whole entry, looked up): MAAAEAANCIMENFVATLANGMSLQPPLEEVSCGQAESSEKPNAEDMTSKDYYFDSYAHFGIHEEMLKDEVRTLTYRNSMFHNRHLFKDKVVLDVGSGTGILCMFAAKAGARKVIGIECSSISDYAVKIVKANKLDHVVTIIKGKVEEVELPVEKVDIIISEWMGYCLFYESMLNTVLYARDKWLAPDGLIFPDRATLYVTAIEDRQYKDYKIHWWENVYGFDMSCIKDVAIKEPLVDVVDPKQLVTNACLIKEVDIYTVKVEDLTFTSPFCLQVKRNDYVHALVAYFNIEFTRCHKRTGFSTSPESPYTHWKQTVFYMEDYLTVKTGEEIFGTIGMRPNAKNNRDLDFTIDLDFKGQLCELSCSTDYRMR
rCAG bind conf: r(CAG) RNA repeat binding, confirmation; shares compounds with rCAG RNA binder; TO-PRO-1 dye displacement fluorescence; inhibition, % at 3 µM; 4,300 tested, 70% active;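 active = inhibition above a per-plate cutoff, the mean inhibition of sample wells plus 3 SD, cut at about 35% in these data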;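 also: loss of TO-PRO-1 fluorescence as compound displaces dye from 1x1 AA loop RNA; 0% = DMSO only wells and 100% = 100 µM mitoxantrone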
dCAG dye counter: DNA CAG dye complex inhibition counter-screen. d(CAG) DNA oligo TO-PRO-1 dye displacement, fluorescence. inhibition, % at 3 µM. shares compounds with rCAG RNA binder. 4,300 tested, 94% active;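 active = inhibition above its plate's cutoff, the mean test-well inhibition plus 3 SD, cut at about 4.8% in these data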;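 also: 0% = DNA dye mix with DMSO and 100% = 100 µM mitoxantrone; hits displace the dye from DNA and so lower well fluorescence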
DNA CAG DR: counter-screen for rCAG binders: inhibitors of DNA CAG TO-PRO-1 complex | shares compounds with rCAG RNA binder | 250 tested, 20% active | IC50, µM | DNA CAG/GTC duplex TO-PRO-1 dye displacement fluorescence; in the data active = IC50 below about 10 µM
An asterisk follows results filed as active; i = inactive; nt = not tested or not shown.

SMILES	LANA-H2B inh	ALR inh	ABHD5-PLIN5 inh	Rtt109 Vps75	rCAG RNA binder	PRMT1 inh	rCAG bind conf	dCAG dye counter	others
CCCCNC(=O)c1onc(CSc2cccc(OCC)c2)c1C(=O)O	-2	1	-6	15	45*	7	20	1
O=C(CN1C(=O)CSC1=O)N1CCCCC1	-2	6	0	2	2	-4	nt	nt
Cc1ccc(-n2c(SCC(=O)Nc3ccc(Cl)cc3)nc(O)cc2=O)cc1	0	94*	5	7	37*	1	25	10*
N#Cc1c(SCC(=O)Nc2nc3ccc(Br)cc3s2)sc2c(O)cc(=O)[nH]c12	2	99*	-5	-5	67*	19	82*	51*
COc1ccc(CN(C)CC#Cc2ccccc2)c(OC)c1	nt	nt	nt	nt	-2	0	nt	nt
CC1(OC(=O)C2CCCC2)C(=O)C=C2C=C(c3ccsc3)OC=C2C1=O (stereo not drawn)	0	-5	3	-9	52*	15	37*	20*	DNA CAG DR=i
Cc1cc(NS(=O)(=O)c2ccc(NC(=O)/C=C/c3ccccc3)cc2)no1	1	3	-7	3	30	3	nt	nt
COc1ccc(NS(=O)(=O)c2ccc(O)c(C(=O)OCC(=O)Nc3ccc4c(c3)OCCO4)c2)cc1	4	0	5	-3	38*	3	28	11*
O=C1NN(c2ccccc2)C(=O)/C1=C\c1coc2ccc(O)cc2c1=O	3	99*	17	31	36*	20	8	4
CCCC[C@@H]1C=C(C(=O)O)[C@H](c2ccc(C#N)cc2)N1S(=O)(=O)c1ccc(C)cc1	nt	nt	-4	0	53*	-3	33	7.9*
CCOc1ccc(-n2c(=S)sc3c(=O)n(-c4ccccc4)c(SCC(=O)O)nc32)cc1	8	-9	0	7	39*	10	26	5.7*
CCOc1ccc(C(=O)Nc2nnc(S(=O)(=O)N(C)Cc3ccco3)s2)cc1	-1	-15	18	-4	36*	1	37*	11*
CCOc1ccccc1NC(=O)CSc1nnc(Cc2ccc(OC)cc2)c(=O)n1N	-1	-7	-18	3	3	2	nt	nt
O=C(/C=C/c1cccs1)NC(=S)Nc1ccc(S(=O)(=O)Nc2ccccc2C(F)(F)F)cc1	-4	4	1	1	56*	-1	70*	32*	DNA CAG DR=i
COc1ccc(N2CCN(C(=O)c3ccc(CS(=O)Cc4ccc(Cl)cc4)o3)CC2)cc1 (stereo not drawn)	-3	-1	7	4	-6	8	nt	nt
OC(c1cccc(CN2CCCCC2)c1)c1ncc(-c2cccc3ccccc23)[nH]1 (stereo not drawn)	nt	nt	0	nt	6	-3	nt	nt
COc1ccc(-c2nn(-c3ccccc3)cc2/C=N/Nc2cccc(C(=O)O)c2)cc1	nt	nt	-1	19	37*	-4	48*	20*
Cc1cccc2c1c1ccc3c(c1n2C)C(=O)C=CC3=O	nt	nt	-10	-6	39*	12	20	13*
COC(=O)[C@]12C[C@H](CC(=O)N3CCN(C(=O)C4CC4)CC3)C(=O)N(Cc3ccc(Cl)cc3Cl)C1=C[C@H](C(C)(C)C)O[C@@H]2C	nt	nt	nt	nt	8	6	nt	nt
O=C(O)[C@H](Cc1ccccc1)NC(=O)C(c1ccccc1)(c1ccccc1)c1ccccc1	-2	59	4	6	38*	-1	53*	13*
Cc1ccccc1C1=CC(=O)CC(C)(C)C1=O	nt	nt	nt	nt	2	-3	nt	nt
Cc1ccc(C(=O)Nc2ccccc2C(=O)O)cc1S(=O)(=O)Nc1ccccc1	-1	25	0	4	67*	-2	46*	15*
O=c1c2ccccc2nc(COc2ccccc2)n1/N=C/c1c[nH]c2ccccc12	nt	nt	10	-2	2	-2	nt	nt
COc1ccc(NC(=O)CSc2nnc(C3CCCCC3)n2-c2ccccc2)cc1	0	-4	3	6	-1	-3	nt	nt
CN1/C(=C\C=C(/C#N)C(=O)Nc2ccc(Cl)cc2)C(C)(C)c2ccccc21	-6	-6	-1	-5	-1	1	nt	nt
SMILES	LANA-H2B inh	ALR inh	ABHD5-PLIN5 inh	Rtt109 Vps75	rCAG RNA binder	PRMT1 inh	rCAG bind conf	dCAG dye counter	others
COc1cc(/C=C2\C(=N)N3N=C(S(C)(=O)=O)SC3=NC2=O)cc(OC)c1OCCOc1ccccc1C	0	53	5	15	55*	0	92*	81*
CCCCC(=O)N(C)c1c(C)nc2ccc(C(=O)N3CCN(S(=O)(=O)CC)CC3)cn12	nt	nt	0	nt	-1	-2	nt	nt
CC(=O)NC(=S)Nc1ccc(NC(=S)NC(=O)c2cccs2)cc1	-6	-4	0	-3	0	1	nt	nt
Cc1cc(NS(=O)(=O)c2ccc(NC(=O)Nc3cccc(C(F)(F)F)c3)cc2)no1	-2	6	-8	-4	50*	-2	53*	20*
Cc1cc(Oc2ccc(Cl)cc2)nc(-c2ccccn2)n1	0	-1	-4	-11	88*	6	0	-1
CCn1c(SCC(=O)Nc2ccc(OC)cc2)nc2c(c1=O)SCC2	-4	45	1	0	0	1	nt	nt
CCc1c(-c2ccccc2)ncn1CCc1ccccc1OC	nt	nt	nt	nt	0	1	nt	nt
CCNc1nc2[nH]c(=O)c3c(c2s1)OC(N)=C(C#N)C3c1ccc(C)cc1 (stereo not drawn)	-10	-7	-24	4	53*	3	27	14*
CCOc1cc(CNc2ccc(N3CCCCC3)cc2)cc(Br)c1OCC(=O)NC(C)(C)C	7	32	-11	-6	2	8	nt	nt
O=C(Nc1ccccc1C(=O)O)c1cccc(N2C(=O)c3ccccc3C2=O)c1	-3	10	1	-6	35*	-2	18	1
CC(C)Oc1cccc(-c2n[nH]c(=S)n2N=Cc2ccc(OCc3ccccc3)cc2)c1	nt	nt	nt	nt	51*	6	52*	26*
S=c1[nH]nc(-c2cc(-c3ccccc3)n[nH]2)n1/N=C/c1ccc(Cl)cc1	4	nt	-7	-16	23	13	nt	nt
CS(=O)(=O)c1nsc2nc(=O)c(/C=C3\C=Nc4ccccc43)c(N)n12	2	90*	-8	8	44*	2	70*	31*	DNA CAG DR=8.2*
CCCCNc1cccc2c1S(=O)(=O)N[C@H](CC(C)C)CO2	nt	nt	nt	nt	-1	0	nt	nt

Screening results as filed in PubChem BioAssay.
